# Shown are actives, neighbours in structure and some others; about 4.1% of the full set was active somewhere.
# CHT PAM: allosteric activators of human choline transporter CHT. CHT-expressing cells, membrane potential dye, choline EC20; hits give high values; LV-AA mutant CHT in HEK293 cells. B-score at 10 µM. hit rate 0.49% among 310,000. Q9GZV3;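 active = initial fluorescence not abnormally high and integrated response B-score, plate-corrected, over 3 SD above library mean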
# Target sequence (Q9GZV3 whole entry, looked up): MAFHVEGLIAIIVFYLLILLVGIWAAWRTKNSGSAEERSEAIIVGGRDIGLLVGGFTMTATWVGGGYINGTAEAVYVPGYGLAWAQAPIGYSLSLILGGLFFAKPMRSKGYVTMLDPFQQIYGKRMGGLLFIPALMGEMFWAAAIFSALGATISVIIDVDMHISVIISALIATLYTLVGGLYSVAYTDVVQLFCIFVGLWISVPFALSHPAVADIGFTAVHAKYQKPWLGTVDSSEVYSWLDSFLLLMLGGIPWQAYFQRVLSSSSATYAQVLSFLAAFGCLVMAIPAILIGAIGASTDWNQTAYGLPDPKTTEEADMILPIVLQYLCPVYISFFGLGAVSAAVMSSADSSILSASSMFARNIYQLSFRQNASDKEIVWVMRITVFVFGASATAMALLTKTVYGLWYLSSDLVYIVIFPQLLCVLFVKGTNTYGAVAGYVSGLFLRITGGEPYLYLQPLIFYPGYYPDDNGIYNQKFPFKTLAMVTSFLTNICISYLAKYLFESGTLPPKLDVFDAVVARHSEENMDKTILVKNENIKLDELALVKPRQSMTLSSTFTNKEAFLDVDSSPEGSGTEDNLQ
# MEKK2 WT-MEK5: raises or lowers MEK5 binding to wildtype human MEKK2 PB1 domain | bead flow cytometry, Alexa488-MEK5 binding to MEKK2 WT; actives lie on both sides | AID 1531 | hit rate 1.1% among 290,000 | binding response (% of control), % at 10 µM; in the data active = binding response below about 67% or above about 130%
# Mot1-301 SUMO: inhibitors of SUMOylation pathway: yeast Mot1-301 growth rescue | S. cerevisiae Mot1-301 growth rescue, ATP luminescence, 38.5C; percent above DMSO median, 100 means doubled | growth rescue, % at 18.8 µM | hit rate 1% among 320,000 | AID 2716;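 active = every valid replicate shows activation above 250% relative to neutral control wells; inactive = the rest, any valid replicate at or below 250%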;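 also: OY570 slx delta 5 strain wells were the positive control but not used for scaling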
# CHT inh: inhibitors of human choline transporter CHT; CHT-expressing cells, membrane potential dye, choline response; hits give low values; AID 488975; hit rate 0.86% among 310,000; Q9GZV3; B-score at 10 µM;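 active = B-score over 3 SD under the library average, and starting fluorescence ratio not unusually high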;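 also: choline stimulus applied at its EC90 after an EC20 pre-addition; B-score computed on integrated fluorescence ratio after choline addition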
# MEKK2mut PB1 HTS: signal of MEK5 binding to mutant human MEKK2 PB1 domain; bead flow cytometry, Alexa488-MEK5 binding to MEKK2 mutant; percent response, % at 10 µM; hit rate 0.35% among 290,000; in the data active = percent response above about 24%, passing the limit was not always enough
# MEKK3 PB1 HTS: MEKK3-MEK5 PB1 interaction, increase or decrease | bead-based flow cytometry, Alexa488-MEK5 binding to MEKK3; actives lie on both sides; 0 = blocked by unlabeled MEK5, 100 = vehicle | binding response (% of control), % at 10 µM | hit rate 1.4% among 290,000 | Q99759;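 active = binding response more than 3 SD above or below the average of its plate-row segment, actives on both sides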;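 also: Alexa488 bead fluorescence after subtracting the streptavidin-only scavenger bead signal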
# CHT activ conf: human CHT activation, confirmatory screen; hit rate 91% among 2,500; activation, % at 10 µM; AID 504833; shares compounds with CHT PAM; CHT-expressing cells, membrane potential dye fluorescence (FDSS); % of choline EC20–EC90 response window; HEK293 expressing CHT LV-AA mutant; choline added at its EC20;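 active = primary screen active, with duplicate mean activation above negative control mean plus 3 SD, cut at about 11% in these data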
# HEK293 MP dye: activity in parental HEK293 cells lacking CHT; shares compounds with CHT PAM; membrane potential dye fluorescence (FDSS); measured after EC20 choline addition; ratio readout change at 10 µM, hits read low; hit rate 62% among 2,500; AID 623908;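 active = duplicate-averaged ratio beyond 3 SD from buffer wells, up or down, though filed actives are nearly all decreases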
# * = called active by the depositor; i = inactive; x = no result given.
SMILES,CHT PAM,MEKK2 WT-MEK5,Mot1-301 SUMO,CHT inh,MEKK2mut PB1 HTS,MEKK3 PB1 HTS,CHT activ conf,HEK293 MP dye
COc1cccc(N2CCN(C(=O)c3ccc(CS(=O)c4ccc(Cl)cc4)o3)CC2)c1 (configuration not stated),i,103.0,-16.9,i,1.0,103.0,21.3*,i
COC(=O)c1ccc(N2CCN(C)CC2)c(NC(=O)c2cccs2)c1,6.69*,98.0,1.3,i,-1.0,100.0,33.0*,-71.3*
CN(C)c1cc(NC(=O)CN2CCOCC2)c2ccccc2n1,6.74*,85.0,-6.6,i,-28.0,96.0,33.2*,-44.6*
Cc1ccc(NC(=S)Nc2cccc3cnccc23)c(C)c1,i,94.0,2.5,i,-2.0,99.0,x,x
COc1cc2c(cc1OC)[C@H](C)N(C(=O)COc1ccccc1)CC2,i,97.0,-13.9,i,4.0,96.0,x,x
Cc1ccc(CCNS(=O)(=O)c2ccc3c(c2)NC(=O)CCS3)cc1,i,98.0,5.0,i,-4.0,101.0,x,x
COC(=O)c1ccc(NC(=O)CN2CCN(c3ccccn3)CC2)cc1,i,105.0,-2.2,i,-4.0,106.0,x,x
Cc1cccc(-c2sc(Nc3ccccc3)n[n+]2-c2ccc(F)cc2)c1,8.91*,105.0,-9.5,i,9.0,105.0,52.3*,i
CCOC(=O)c1cn(-c2c(C)n(C)n(-c3ccccc3)c2=O)c2c(F)c(F)c(F)cc2c1=O,i,93.0,-0.9,i,-13.0,89.0,x,x
COCCOc1ccc(C(F)(F)F)cc1NC(=O)COC(=O)c1ccc(N2CCCC2=O)cc1,x,x,8.7,x,x,x,x,x
CN(C)c1ccc(/C=C/c2cc[n+](C)cc2)cc1,6.46*,28.0*,5.9,i,16.0,97.0,33.6*,i
O=C(O)c1cc2ccc3cccc4ccc(c1)c2c34,i,107.0,-14.7,i,8.0,106.0,x,x
COc1ccccc1OCCCCN1CCCCC1,i,107.0,-5.5,i,13.0,109.0,x,x
CN(C)Cc1ccc(-c2nc3cccc4c3n2CCNC4=O)cc1,i,93.0,-12.2,i,-4.0,99.0,50.7*,-38.3*
CC(=O)Nc1ccc(NC(=O)C2CC(=O)N(c3ccccc3Cl)C2)cc1 (configuration not stated),i,100.0,6.9,i,3.0,97.0,x,x
CCN(CC)CCNC(=O)/C(=C/c1cn(C)c2ccccc12)NC(=O)c1ccc(OC)c(OC)c1,i,103.0,-13.1,i,5.0,102.0,x,x
O=C(O)c1c(NC(=O)N2CCOCC2)sc2c1CCCC2,i,113.0,4.6,i,12.0,110.0,x,x
COc1ccccc1NC(=O)COC(=O)c1ccccc1C(=O)N1CCN(c2ccccc2)CC1,i,106.0,6.4,i,-3.0,110.0,x,x
O=C(NCc1ccc2c(c1)OCO2)c1cc([N+](=O)[O-])ccc1N1CCCCC1,9.18*,97.0,-2.7,i,1.0,102.0,51.1*,i
CC(C)(C)OC(=O)COc1cc(OCC(=O)OC(C)(C)C)c2c(=O)cc(-c3ccccc3)oc2c1,8.3*,96.0,22.5,i,2.0,88.0,50.3*,i
CN(CC(O)CN)CC(O)CN1CCCCC1 (configuration not stated),i,97.0,-11.7,i,-1.0,99.0,x,x
CCN1CCN(c2nc(NCCO)c3ccccc3n2)CC1,8.87*,114.0,14.7,i,5.0,109.0,75.9*,-79.1*
CC(=O)N1CCN(c2ccnc3cc(Cl)ccc23)CC1,8.58*,89.0,-9.3,i,-6.0,97.0,65.3*,-67.1*
O=C(CSc1nc2ccccc2c(=O)n1CC1CCCO1)NCc1ccccc1 (configuration not stated),i,101.0,-0.1,i,-2.0,100.0,x,x
O=C(c1ccc(Br)cc1)c1cc([N+](=O)[O-])ccc1N1CCOCC1,i,103.0,-11.2,i,-2.0,97.0,x,x
SMILES,CHT PAM,MEKK2 WT-MEK5,Mot1-301 SUMO,CHT inh,MEKK2mut PB1 HTS,MEKK3 PB1 HTS,CHT activ conf,HEK293 MP dye
CC(C)C(=O)N1CCN(c2ccccc2NC(=O)c2ccc(C#N)cc2F)CC1,7.66*,86.0,5.2,i,-13.0,98.0,54.4*,i
Cc1ccc2nc3c(cc(C#N)c(=N)n3Cc3cccnc3)c(=O)n2c1,8.52*,87.0,-4.8,i,-15.0,92.0,41.1*,-27.6*
CCN(CC)CCn1c(=N)n(CCOc2ccccc2)c2ccccc21,i,114.0,-0.8,i,13.0,107.0,x,x
CCCC(c1nnnn1C(C)(C)CC)N1CCN(C2CCCC2)CC1 (configuration not stated),8.41*,107.0,0.4,i,6.0,104.0,51.2*,i
O=C(OCc1cccc(Cl)c1)c1cc([N+](=O)[O-])ccc1N1CCOCC1,i,x,-33.2,i,x,x,x,x
Cc1cc(OC(C)C(=O)NCCCN2CCOCC2)c2c(C)c(C)c(=O)oc2c1 (configuration not stated),6.37*,109.0,-2.4,i,1.0,102.0,62.4*,-48*
CCN(CC)c1ccc(C(=O)NNC(=O)C2CSC3(C)CCC(=O)N23)cc1 (configuration not stated),x,x,-0.2,x,x,x,x,x
CCCCC(c1nnnn1C1CCCC1)N1CCN(C2CCCC2)CC1 (configuration not stated),6.59*,101.0,-1.1,i,1.0,98.0,42.8*,i
CC1CCN(CCCOc2ccc(Cl)cc2Br)CC1,i,86.0,x,i,-12.0,97.0,x,x
COc1ccc(COC(=O)c2cc([N+](=O)[O-])ccc2N2CCOCC2)cc1F,9.41*,x,-3.2,i,x,x,67.1*,i
COc1ccccc1N1CCN(c2cc(N3CCCC3)nc(C)n2)CC1,7.47*,102.0,56.1,i,0.0,99.0,53.7*,-47.7*
Cc1ccc(C(=O)c2c3ccc([N+](=O)[O-])cc3[n+]([O-])n2CCC(N)=O)cc1,i,94.0,60.7,i,-4.0,97.0,x,x
CCCCN(C)C(=O)Cc1c(OC)ccc2cc(Br)ccc12,6.71*,99.0,48.3,i,2.0,98.0,8.8,i
O=C(O)CCc1nn2cnc3sc4c(c3c2nc1=O)CCCC4,i,101.0,5.8,i,3.0,104.0,54.3*,-42.6*
Cn1c(=O)oc2cc(S(=O)(=O)N3CCC(C(=O)NCc4ccccc4Cl)CC3)ccc21,i,108.0,11.0,i,2.0,102.0,x,x
CCOC(=O)c1c(-c2ccc(C)cc2)csc1NC(=O)CCSc1nnc2ccccn12,i,101.0,-2.1,i,1.0,106.0,x,x

# Source: PubChem BioAssay
